Pf growth 96h – Primary qHTS for delayed death inhibitors of the malarial parasite plastid, 96 hour incubation; Potency, µM (titrated, usually from 28.7 µM), without a hit: at the top dose activity change, negative = inhibition, usual class: inhibitors; 320,000 compounds, 6.9% hits; P. falciparum luciferase reporter growth, 96 h; AID 504834, 2011; also: % is scaled to controls: 0 for no effect and ±100 for the full control effect
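Cell-based qHTS: luciferase-tagged P. falciparum in erythrocytes (2% hematocrit, 0.05% parasitemia final) incubated with compounds for 96 hours, 37 C, 5% CO2; luciferase detection reagent then added and luminescence measured.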
Pf growth 48h – Primary qHTS for delayed death inhibitors of the malarial parasite plastid, 48 hour incubation | P. falciparum luciferase growth in erythrocytes, 48 h | Potency, µM (doses to about 28.7 µM), inactives show top-dose activity change, negative = inhibition, actives largely listed as inhibitors | 310,000 compounds, 5.9% hits; also: % is scaled to controls: 0 for no effect and ±100 for the full control effect
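Read-out is firefly luciferase luminescence from an integrated reporter in P. falciparum, so falling signal marks reduced parasite growth. Infected erythrocytes were at 2% hematocrit and 0.1% parasitemia (final) in Albumax-supplemented RPMI 1640.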
AmpC no deterg – qHTS Inhibitors of AmpC Beta-Lactamase (assay without detergent); 330,000 compounds, 0.52% hits; AmpC nitrocefin hydrolysis, absorbance 480 nm, 0.0001% Triton; AID 485341, 2010; P00811; Potency, µM (series often up to 57.1 µM), for the others: top-dose activity change, negative = inhibition, usual class: inhibitors;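 also: plate controls were no compound for no effect and no enzyme for full effect; nearly all actives have a fitted effect of over 20% in size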
Target sequence (P00811 whole entry, looked up): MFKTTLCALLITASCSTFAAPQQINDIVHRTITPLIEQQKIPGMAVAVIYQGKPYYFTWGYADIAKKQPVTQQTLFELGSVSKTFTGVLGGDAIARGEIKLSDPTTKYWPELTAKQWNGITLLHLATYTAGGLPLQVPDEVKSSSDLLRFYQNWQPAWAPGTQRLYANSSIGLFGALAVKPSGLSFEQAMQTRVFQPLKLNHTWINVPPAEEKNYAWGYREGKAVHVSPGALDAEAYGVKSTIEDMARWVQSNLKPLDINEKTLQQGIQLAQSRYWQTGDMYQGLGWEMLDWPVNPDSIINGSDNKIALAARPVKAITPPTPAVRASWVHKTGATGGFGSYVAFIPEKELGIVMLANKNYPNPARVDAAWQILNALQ
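20 mM phosphate pH 7.0 + 0.01% (detergent screen) or 0.0001% Triton X-100; 5.3 nM AmpC reagent; cpd preinc 15 min RT; nitrocefin (800 uM stock) to start; A480 q20 s × 4 min; Activity was normalised to no-enzyme and no-compound control wells.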
AmpC inh detg – qHTS Inhibitors of AmpC Beta-Lactamase (assay with detergent) | 370,000 compounds, 0.041% hits | AmpC hydrolysis of nitrocefin, absorbance 480 nm, 0.01% Triton | P00811 | Potency, µM (series often up to 114 µM), without a hit: at the top dose activity change, negative = inhibition, usual class: inhibitors | AID 485294, 2010;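 also: 0% = no-compound wells and -100% = no-enzyme wells; nearly all actives have a fitted effect of over 25% in size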
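20 mM phosphate pH 7.0 + 0.01% (detergent screen) or 0.0001% Triton X-100; 5.3 nM AmpC reagent; cpd preinc 15 min RT; nitrocefin (800 uM stock) to start; A480 q20 s × 4 min; Activity was normalised to no-enzyme and no-compound control wells.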
Sm TGR block – qHTS Assay for the Inhibitors of Schistosoma Mansoni Peroxiredoxins | Schistosoma mansoni thioredoxin glutathione reductase (TGR), Q962Y6 | purified TGR, DTNB reduction, TNB absorbance 405 nm | Potency, µM (titrated, usually from 114 µM), without a hit: at the highest dose activity change, negative = inhibition, actives largely listed as inhibitors | 360,000 compounds, 3% hits | AID 485364, 2010; also: % is scaled to controls: 0 for no effect and ±100 for the full control effect; nearly all actives have a fitted effect of over 60% in size
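Kinetic colorimetric format: TGR-catalysed, NADPH-driven DTNB reduction monitored via TNB absorbance. Enzyme dispensed at 20 nM; compound exposure 15 min at room temperature before reaction start.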
SARS PLP yeast – qHTS of Yeast-based Assay for SARS-CoV PLP | S. cerevisiae expressing SARS-CoV PLpro, growth rescue | Potency, µM (titrated, usually from 32.9 µM), for inactives: top-dose activity, positive = growth rescue, actives largely listed as activators | 330,000 compounds, 0.19% hits; calls by dose curve; also: 0% is about no effect; nearly all actives have a fitted effect of over 55% in size
Active calls of the source: *. In the library only some 12% were active in any assay of this set; here they are far more common. Unless noted, calls follow the shape of the dose curve; as a rule, active = well fitted curve in the direction sought with a large enough effect; inconclusive = small, poorly fitted or top-dose-only effect, or another doubt; inactive = no such curve, though single readings can be large; an effect the other way counts as inactive or inconclusive. Potency is read from the fitted curve at half-maximal effect.

`O=C(Nc1cccc([N+](=O)[O-])c1)Nc1ccc2c(c1)OCCO2` gave Pf growth 96h 57%, Pf growth 48h 8%, AmpC no deterg -17%, AmpC inh detg 4% and SARS PLP yeast 0%.
Screening CCN(CC(=O)Nc1ccccc1C(F)(F)F)C(=O)c1ccc(N2CCCC2=O)cc1 returned Pf growth 96h inconclusive, Pf growth 48h -24%, AmpC no deterg 33%, AmpC inh detg 9%, Sm TGR block -29% and SARS PLP yeast 9%.
Screening CC(C)(C)CN1CCNC(=O)C1CC(=O)NCCc1ccccc1C(F)(F)F (stereo not given) returned Pf growth 96h 184%, Pf growth 48h inconclusive, AmpC no deterg 76%, AmpC inh detg 3%, Sm TGR block inconclusive and SARS PLP yeast 2%.
O=C(Cc1ccc(Cl)cc1)N1CCOCC1 was read as Pf growth 96h 15µM*, Pf growth 48h 0%, AmpC no deterg -13%, AmpC inh detg -12%, Sm TGR block -17% and SARS PLP yeast -4%.
`O=C(Nc1ccc(S(=O)(=O)N2CCCCC2)cc1)C1CCCN(C(=O)c2ccc(Cl)cc2)C1` (stereo not given) gave Pf growth 96h 12µM*, Pf growth 48h inconclusive, AmpC no deterg 19%, AmpC inh detg 4%, Sm TGR block -1% and SARS PLP yeast 23%.
COc1cc(OC)cc(-c2sc3ccc(OC)cc3c2C#CCCO)c1 was read as Pf growth 96h inconclusive, Pf growth 48h 0%, AmpC no deterg 87%, AmpC inh detg -8%, Sm TGR block 25µM* and SARS PLP yeast 2%.
`COc1ccc(NC(=O)C2CCC(=O)N2S(=O)(=O)c2ccc(C)cc2)c(OC)c1` (stereo not given) gave Pf growth 48h 4%, AmpC inh detg 1% and Sm TGR block 3%.
Screening CN(C)c1ccc(N2C(=NC(=O)CCc3ccccc3)SC3CS(=O)(=O)CC32)cc1 (stereo not given) returned Pf growth 96h 12µM*, Pf growth 48h inconclusive, AmpC no deterg 3%, AmpC inh detg -7%, Sm TGR block -7% and SARS PLP yeast 0%.
For Cn1cc(/C=C2/SC(=O)N(c3ccccc3)C2=O)c2ccccc21 the results were Pf growth 96h 154%, Pf growth 48h 53%, AmpC no deterg -12%, AmpC inh detg 2%, Sm TGR block 0% and SARS PLP yeast 2%.
For Cc1c(C=O)c2ccccn2c1C(=O)c1cccc([N+](=O)[O-])c1 the results were Pf growth 96h inconclusive, Pf growth 48h 17%, AmpC no deterg -18%, AmpC inh detg 0%, Sm TGR block 1% and SARS PLP yeast 2%.
Cc1ccccc1OCc1nc(-c2cccnc2)no1 was read as Pf growth 96h inconclusive, Pf growth 48h 3%, AmpC no deterg -18%, AmpC inh detg -3%, Sm TGR block 40µM* and SARS PLP yeast 0%.
For COc1ccc(N2CCN(C(=O)CN(c3ccccc3)S(C)(=O)=O)CC2)cc1 the results were Pf growth 96h 10µM*, Pf growth 48h -16%, AmpC no deterg -3%, AmpC inh detg inconclusive, Sm TGR block 3% and SARS PLP yeast 0%.
`COc1ccc(C2N(c3cc(Cl)ccc3OC)C(=O)C3CCCN32)c(OC)c1` (stereo not given) gave Pf growth 96h 0.93µM*, AmpC no deterg 15%, AmpC inh detg -16%, Sm TGR block 0% and SARS PLP yeast 4%.
Cc1ccc(Cc2cnc(N3C(=N)SC(c4ccccc4)C3=O)s2)cc1 (stereo not given) was read as Pf growth 96h 9.3µM*, Pf growth 48h 5%, AmpC no deterg inconclusive, AmpC inh detg -6%, Sm TGR block -7% and SARS PLP yeast 8%.
Screening CC(O)CNc1nc2sc3c(c2c(=O)n1Cc1ccco1)CCCCC3 (stereo not given) returned Pf growth 96h -4%, Pf growth 48h inconclusive, AmpC no deterg 98%, AmpC inh detg 4%, Sm TGR block -15% and SARS PLP yeast 0%.
For CC(=O)Nc1sc(N/N=C/c2ccc(O)cc2)nc1-c1ccc(C)cc1 the results were Pf growth 96h inconclusive, Pf growth 48h inconclusive, AmpC no deterg -42%, AmpC inh detg -2%, Sm TGR block -18% and SARS PLP yeast 2%.
`CCCCC1CCC(C(=O)N2CC(=O)Nc3ccc(Cl)cc3C2c2ccc(F)cc2)CC1` (stereo not given) gave AmpC inh detg 7% and Sm TGR block 2%.
For C=CCN1C(=O)NC(=O)/C(=C/c2cc3c4c(c2)CCCN4CCC3)C1=O the results were Pf growth 96h 21%, Pf growth 48h 21%, AmpC no deterg 13%, AmpC inh detg -13%, Sm TGR block 8.9µM* and SARS PLP yeast -3%.
For [NH-]c1ncnc2c1N=C[N+]2=CC=CCO the results were Pf growth 96h 0%, Pf growth 48h 2%, AmpC no deterg -14%, AmpC inh detg 1%, Sm TGR block inconclusive and SARS PLP yeast 0%.
`CCN(c1ccccc1)S(=O)(=O)c1cc(C(=O)Nc2ccc(Br)cc2)ccc1F` gave Pf growth 96h inconclusive, Pf growth 48h inconclusive, AmpC no deterg -15%, AmpC inh detg inconclusive, Sm TGR block 7% and SARS PLP yeast 3%.
Cc1ccc(NC(=O)N2CCC(CN3CCCCCC3)CC2)c(Cl)c1 was read as AmpC inh detg 14% and Sm TGR block inconclusive.
For O=C(Nc1ccccc1)N(Cc1ccc(Cl)cc1)CC(O)C(F)(F)F (stereo not given) the results were Pf growth 96h 6%, Pf growth 48h 15µM*, AmpC no deterg -18%, AmpC inh detg 8%, Sm TGR block 13% and SARS PLP yeast -7%.
For CC(C)Cn1c(=O)c2ccccc2n2c(CCC(=O)NCc3ccccc3Cl)nnc12 the results were AmpC inh detg 23% and Sm TGR block -4%.
Screening COC(=O)c1cc(-c2cccs2)nn1-c1ccccc1 returned Pf growth 96h -136%, Pf growth 48h inconclusive, AmpC no deterg -17%, AmpC inh detg 1%, Sm TGR block 2% and SARS PLP yeast -2%.
